Source: the supplement of paper PMC12632987

T1: USP38, Q8NB14
T1 chain: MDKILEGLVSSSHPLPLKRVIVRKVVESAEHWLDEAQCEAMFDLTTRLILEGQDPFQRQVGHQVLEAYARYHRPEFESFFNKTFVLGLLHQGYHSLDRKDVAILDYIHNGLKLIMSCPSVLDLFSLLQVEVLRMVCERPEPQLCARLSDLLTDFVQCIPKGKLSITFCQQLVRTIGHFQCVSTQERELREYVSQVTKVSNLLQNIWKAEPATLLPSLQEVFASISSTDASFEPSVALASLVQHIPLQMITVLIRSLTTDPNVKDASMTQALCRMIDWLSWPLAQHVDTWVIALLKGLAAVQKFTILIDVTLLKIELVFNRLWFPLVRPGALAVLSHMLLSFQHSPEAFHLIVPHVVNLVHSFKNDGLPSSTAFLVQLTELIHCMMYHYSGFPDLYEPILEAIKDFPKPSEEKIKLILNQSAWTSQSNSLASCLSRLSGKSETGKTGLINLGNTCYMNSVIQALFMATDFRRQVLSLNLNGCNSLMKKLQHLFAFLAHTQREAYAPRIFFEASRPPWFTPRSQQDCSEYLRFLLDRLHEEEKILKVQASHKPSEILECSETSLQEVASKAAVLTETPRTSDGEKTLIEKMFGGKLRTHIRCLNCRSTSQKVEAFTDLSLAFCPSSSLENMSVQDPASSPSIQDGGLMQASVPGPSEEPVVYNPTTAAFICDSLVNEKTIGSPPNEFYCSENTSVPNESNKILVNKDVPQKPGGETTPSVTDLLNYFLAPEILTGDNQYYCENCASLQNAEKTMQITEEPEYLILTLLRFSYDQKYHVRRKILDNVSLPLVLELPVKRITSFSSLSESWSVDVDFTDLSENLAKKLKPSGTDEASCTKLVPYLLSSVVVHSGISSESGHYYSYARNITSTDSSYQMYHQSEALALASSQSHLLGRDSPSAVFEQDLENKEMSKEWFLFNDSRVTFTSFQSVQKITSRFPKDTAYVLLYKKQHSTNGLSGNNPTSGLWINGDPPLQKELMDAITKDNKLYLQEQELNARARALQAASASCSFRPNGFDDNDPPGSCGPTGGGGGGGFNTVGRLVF


Molecular target: T1, USP38, Q8NB14
Assay: median log2 fold change of GCK-ALFA target abundance (FLAG IP / Myc IP barcode read proportion) (log2 ratio); each designed protein is fused to an ALFA-tag nanobody in HEK293 cells to bring the named protein to FLAG-tagged glucokinase (GCK); Myc marks an untargeted standard; higher = target protein stabilised (more abundant)
Conditions: target protein: 3xFLAG-MCP-GCK-ALFA reporter; HEK293 landing pad (RPLP)
How it was run: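 HEK293 landing-pad cells received a recombined binder library fused to the ALFA nanobody and were induced with 2 μg mL^−1 doxycycline, then transfected with a plasmid encoding a FLAG-tagged target and a Myc-tagged standard. Lysates were collected after 48 h for anti-FLAG and anti-Myc immunoprecipitation, and the circular RNA barcodes were reverse transcribed, amplified and sequenced. Target abundance for each binder is the median log2 ratio of FLAG to Myc barcode read proportions. Barcodes had to reach a proportion of at least 10^−7 in both replicates, each binder needed at least 3 barcodes per replicate, a pseudocount of 10^−6 was applied, and the two replicates were pooled.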

| Binder | median log2 fold change |
| --- | --- |
| usp_38_diff_out_24_27_500 (protein) EKEKEEKIKKVKELFEEIEKLVKESRTADIAGRIRISSEVDELFEEIRKIAKELGNEEALKLIDKAKAQAFAIISGDENWEEHLKELKKLFEEILKEFEK | 0.364 |
| usp_38_diff_out_2_113_467 (protein) DPEERREEAELYRDIILEGADKLLRLAERGMLTPDRTRVMLGGIVHAAREAMELDPSTRPTIEEVIEKLERVRKLVEGKNPEIAKEVERAIEELKEILKE | 0.0135 |
| usp_38_diff_out_24_27_503 (protein) EEERKEKIERLKKLLEEILKLLEESRTGDISVRIRASSEIDELAEEIRKILEELGNEEGLELLTEFETQVYAVLSRSPNWEEHFEKAKELAEKILELAKK | -0.574 |
| usp_38_diff_out_2_113_468 (protein) DPEQKKEEAQLYKDIILEGADKLLELAKKGMLTPDRTKVMLGGIVHAAREAYELDPSVKPVIEEVIEKLEEIKELVKDKNPEIAKEIEEAIEELKKILEE | 0.211 |
| usp_38_diff_out_2_113_465 (protein) EEEERARLTQLYVDTILEGSDQLLRRAKRGTLSSTTMITMIGGIVEAAREAFRLDPSVKPVLEEVAKKLAEIAEIYADKDAETAAAVKAAIAEINALIEA | 0.0889 |
| usp_38_diff_out_24_27_505 (protein) SEELEKALEKALKLLEDIAEDLKEAQKKGPTALFVVKRKHVDEIDKLREELEKLGPELAREVTTILLAFLNRSAADPEKREEYLKEAKEKIKEAFEKHKK | 0.427 |
| usp_38_diff_out_2_113_470 (protein) DPEERKKEAELYKKIILEGAEQLLRLAKKGRLTPDRTRVMLGGIVEAARRAYELDPSVKPVIEEVIKKLEEVEKLVKDKNPEVAAAIKEAIKELKKILKE | 0.141 |
| usp_38_diff_out_2_113_463 (protein) SEEERRERAEDLARIILEGSEYLLEKAKRGTLSGETMITMIGGIVHAAEEAFRLDPSVAPVIKRAIEKLKEIAELYKDKNPEVYEAIKEAIERLEKLLAE | -0.229 |
| usp_38_diff_out_24_27_502 (protein) EEEKKKKLEEIKKLLEEILALLKASQTGDIATRIKASSEIDELFEKIEKILKELGNEEGLELLTELKTQAYAVLSRSPDWQEHLAKAKELAEKIIKLAKK | 0.548 |
| usp_38_diff_out_24_27_499 (protein) EEEKQKLLKELLKKFEEILKLSEKAVGADLATRIKLSSEIDEKLEEARKLAKELGDEEIEELVTKVEIAANIVLSGSEEAEEALKEIKKLVEELKKKIEE | 0.204 |
| usp_38_diff_out_2_113_460 (protein) DEEERKELAELYKKTILEGAEKLLKRTKKGTLSTATQIAMLGGIVHAAKEAAKLDPSVKPVLEEVIKKLKEIAELVKDKNPELYAATQKAIEEIEKILKE | 0.123 |
| usp_38_diff_out_24_27_504 (protein) SEEHEKKLEELKKLLEEILKLLEESKTGDISVRIKASSEIDELFKEIEKILKELGNEEGLKLLKEFKTQAYAVLSRSPDWEEHLKKAKELAKKILELVEK | 0.3 |
| usp_38_diff_out_2_113_464 (protein) DPEERQRLALLLRDTVVSGADYLLEKAKKGTLSSDTIITMIGGITHAARELAALDPSAKPALEEVAKKLKEIAEIYKDKDEEVKKAVEEAIKEIEALIKA | 0.0135 |
| usp_38_diff_out_24_27_501 (protein) SAEHEKKLEKAKELLKKILELAEKAQTGDIATRIKASSEIDELFEELKKIAEEENNEELLKLLTELKTKVYAVLSGHPNAEEHLKEAKKLAEKFLEELKK | 0.157 |
| usp_38_diff_out_2_113_466 (protein) DPEERAEEAALYRDIILEGAELLLRKAKKGMLTPDRTRVMLGGIVHAAEVAYELDPSVAPDIERVIEKLEEVRELVKDKNPEVAAEIEKAIEELKAILER | -0.156 |
| usp_38_diff_out_2_113_461 (protein) SEEERKERAEDLKEIITEGSDYLLEKAKKGTLSGDTMIVMIGGIVHAAKEAFALDPSVKPTIEEAIKKLEEIKELYKDRNPEVAKAIEDAIKELKALLAK | -0.00144 |
